We go through 19 compounds from PubChem BioAssay (Tox21).

Assay [1] can be described thus: qHTS assay for small molecules that induce genotoxicity in human embryonic kidney cells expressing luciferase-tagged ATAD5 (AID 651632). Also: nearly all actives have a fitted effect of over 15% in size. Also: potency is read from the fitted curve at half-maximal effect. An outline of the steps:
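Quantitative HTS in HEK293T expressing luciferase-tagged ATAD5, whose levels rise upon DNA damage. Exposure ran 16 hr at 37C and 5% CO2, with luminescence read 30 min after Amplite addition at room temperature.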
On the technique in general: Quantitative high-throughput screening tests each substance at several concentrations.

Assay [2] can be described thus: qHTS assay for small molecule agonists of the p53 signaling pathway - cell viability (AID 651633; calls by dose curve; also: nearly all actives have a fitted effect of over 30% in size; also: potency is read from the fitted curve at half-maximal effect). Put shortly:
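p53RE-bla cells were treated with compound for 16 hours at 37 C. Cytotoxicity was then measured as CellTiter-Glo luminescence after 30 min at room temperature.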

Assay [3] in a line: qHTS assay for small molecules that induce genotoxicity in human embryonic kidney cells expressing luciferase-tagged ATAD5 - cell viability (AID 651634; calls by dose curve; also: nearly all actives have a fitted effect of over 25% in size; also: potency is read from the fitted curve at half-maximal effect). An outline of the steps:
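After 15.5 hr incubation with compound at 37C, 5% CO2, HEK293T ATAD5-luciferase cells received CellTiter-Fluor reagent; fluorescence intensity was quantified following 30 min at 37C.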

Assay [4] can be described thus: qHTS assay for small molecule disruptors of the mitochondrial membrane potential - cell viability (AID 720634; calls by dose curve; also: nearly all actives have a fitted effect of over 20% in size; also: potency is read from the fitted curve at half-maximal effect). Put shortly:
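ATP-based luminescent viability readout (CellTiter-Glo, 30 min, room temperature) in HepG2 cells multiplexed with the m-MPI membrane potential dye; compound exposure lasted 1 hr at 37 C.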

The nature of assay [5]: qHTS assay to test for compound auto fluorescence at 535 nm (green) in HepG2 cells (AID 720675).
Assay [6] can be described thus: qHTS assay to test for compound auto fluorescence at 460 nm (blue) in HEK293 cells (AID 720678). An outline of the steps: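 After cell attachment (4-5 hr, 37C), compounds were pinned onto HEK293 monolayers in 10% dialyzed FBS medium. The blue channel (405/460 nm) was read following overnight culture. Equivalency was calculated against triamterene.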
The nature of assay [7]: qHTS assay to test for compound auto fluorescence at 590 nm (red) in HEK293 cells (AID 720679). An outline of the steps: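 Plates of HEK293 cells (10% dialyzed FBS) are treated with 23 nL compound or DMSO vehicle after a 4-5 hr attachment period, incubated overnight at 37C, and read for red fluorescence at 540/590nm.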
Assay [8] can be described thus: qHTS assay to test for compound auto fluorescence at 590 nm (red) in HepG2 cells (AID 720674). Put shortly:
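Fluorescence at 590 nm emission following 540 nm excitation was recorded from HepG2 wells one hour after compound transfer, with DMSO-only wells as vehicle and Rose Bengal sodium equivalency as the scale.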

Assay [9] can be described thus: qHTS assay for small molecule disruptors of the mitochondrial membrane potential (AID 720635). Also: potency is read from the fitted curve at half-maximal effect. Put shortly: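 HepG2 cells exposed to compound 1 hr at 37C, then Mito-MPS dye 30 min. Ratio read of aggregate (540/590 nm) versus monomer (490/535 nm) fluorescence.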

Inconclusive results are not listed. The source made the active and inactive calls. Unless noted, calls follow the shape of the dose curve; as a rule, active = well fitted curve in the direction sought with a large enough effect in the repeat runs; inconclusive = weak or mixed curves; inactive = no such curve, though single readings can be large; an effect the other way counts as inactive or inconclusive.

For the compound `COc1ccc(C[C@H](N)C(=O)N[C@H]2[C@@H](O)[C@H](n3cnc4c(N(C)C)ncnc43)O[C@@H]2CO)cc1`, the Potency in [1] is 1.06 µM (active); in [2], 5.96 µM (active); in assay [3], 2.66 µM (active). Further, the Potency result in [4], in assay [5], in [6] and in assay [7] was “inactive” throughout.
As for `O=C(OC1C[C@@H]2CC3C[C@H](C1)N2CC3=O)c1c[nH]c2ccccc12` (some centres not stated), the Potency entry in assay [1], in assay [2], in assay [3], in assay [4], in assay [5] and in assay [6] was “inactive” throughout. The Potency result in [7] is “inactive”.
Take `Cc1cc(C(=O)NNCc2ccccc2)no1`: the Potency entry in [1], in [2], in assay [3], in [4], in [8] and in assay [5] was “inactive” each time. Also, the Potency entry in assay [6] and in [7] was “inactive” in each case.
In the case of `CO[C@H]1C[C@H](O[C@H]2[C@H](C)O[C@@H](O[C@@H]3/C(C)=C/C[C@@H]4C[C@@H](C[C@]5(C=C[C@H](C)[C@@H](C6CCCCC6)O5)O4)OC(=O)[C@@H]4C=C(C)[C@@H](O)[C@H]5OC/C(=C\C=C\[C@@H]3C)[C@]54O)C[C@@H]2OC)O[C@@H](C)[C@@H]1O`, the Potency entry in assay [1], in assay [8], in assay [5], in assay [6] and in assay [7] was “inactive” in each case. The Potency is 6.68 µM (active) in [2], 13.3 µM (active) in [3] and 11.9 µM (active) in [9].
For `CN=C1C=CC(=C(c2ccc(N(C)C)cc2)c2ccc(N(C)C)cc2)C=C1`, the Potency entry in assay [1], in assay [8], in [5], in assay [6] and in [7] was “inactive” each time. Besides, the Potency in assay [2] was 18.8 µM (active); in [3] it was 4.73 µM (active); in [9], 0.0441 µM (active).
Turning to `CC1=C(C(=O)OCCN(Cc2ccccc2)c2ccccc2)C(c2cccc([N+](=O)[O-])c2)C(P2(=O)OCC(C)(C)CO2)=C(C)N1` (configuration not stated), the Potency entry in assay [1], in assay [2], in assay [4], in [5], in [6] and in assay [7] was “inactive” in each case. Also, the Potency in assay [9] is 26.6 µM (active).
Regarding `S=C1SCN(Cc2ccccc2)CN1Cc1ccccc1`, the Potency entry in assay [1], in assay [2], in assay [3], in assay [4], in assay [8] and in assay [5] was “inactive” in each case. The Potency entry in assay [6] and in assay [7] was “inactive” throughout.
With `C[C@]12CC[C@@H]3c4ccc(O)cc4CC[C@H]3[C@@H]1CC[C@@H]2OP(=O)(O)O`, the Potency result in assay [1], in assay [2], in assay [3], in assay [4], in [5] and in assay [6] was “inactive” each time. In addition, in assay [7], the Potency entry is “inactive”.
`Cc1cc(-c2ccc(N=Nc3c(S(=O)(=O)O)cc4cc(S(=O)(=O)O)cc(N)c4c3O)c(C)c2)ccc1N=Nc1c(S(=O)(=O)O)cc2cc(S(=O)(=O)O)cc(N)c2c1O`: the Potency result in [1], in assay [2], in assay [8], in [5], in assay [6] and in assay [7] was “inactive” each time. Moreover, the Potency in assay [3] is 26.6 µM (active).
On to `CN[C@H]1CCc2cc(OC)c(OC)c(OC)c2-c2ccc(OC)c(=O)cc21`, for which the results for the Potency in assay [1] and in assay [9] were 0.237 µM (active) and 0.335 µM (active), respectively. Also, the Potency result in assay [2], in [4], in [8], in [5], in [6] and in assay [7] was “inactive” each time.
Turning to `CCC(=O)O[C@]1(C(=O)CCl)[C@@H](C)C[C@H]2[C@@H]3C[C@H](F)C4=CC(=O)C=C[C@]4(C)[C@@]3(F)[C@@H](O)C[C@@]21C`, the Potency entry in assay [1], in assay [2], in assay [3], in [8], in [5] and in assay [6] was “inactive” in each case. Also, in assay [7], the Potency entry is “inactive”. Moreover, the Potency in [9] was 11.9 µM (active).
On to `N#CC(c1ccc(Cl)cc1)c1c(Cl)cc(-n2ncc(=O)[nH]c2=O)cc1Cl` (configuration not stated), for which the Potency result in assay [1], in [4], in assay [8], in assay [5], in [6] and in [7] was “inactive” in each case. In addition, the results for the Potency in assay [2] and in [9] were 23.7 µM (active) and 8.41 µM (active), respectively.
Consider `CO[C@H]1C=CO[C@@]2(C)Oc3c(C)c(O)c4c(O)c(c(/C=N/N5CCN(C6CCCC6)CC5)c(O)c4c3C2=O)NC(=O)/C(C)=C\C=C[C@H](C)[C@H](O)[C@@H](C)[C@@H](O)[C@@H](C)[C@H](OC(C)=O)[C@@H]1C`, for which the Potency entry in assay [1], in [8], in assay [5], in assay [6] and in assay [7] was “inactive” each time. For the same compound, the Potency in [2] was 26.6 µM (active); in [3], 21.1 µM (active); in assay [9] it was 1.19 µM (active).
As for `CCCCC(=O)N(Cc1ccc(-c2ccccc2-c2nn[nH]n2)cc1)[C@@H](C(=O)O)C(C)C`, the Potency result in assay [1], in assay [2], in assay [3], in [8], in [5] and in assay [6] was “inactive” throughout. Moreover, the Potency result in assay [7] was “inactive”.
With `CN(C)c1ccc(C(=C2C=CC(=[N+](C)C)C=C2)c2c(O)c(S(=O)(=O)[O-])cc3cc(S(=O)(=O)O)ccc23)cc1`, the Potency result in assay [1], in assay [2], in [4], in [8], in [5] and in assay [6] was “inactive” in each case. In addition, the Potency entry in assay [7] was “inactive”.
As for `C=C1CC[C@H](O)CC1=C/C=C1\CCC[C@]2(C)[C@@H]([C@H](C)CC[C@@H](O)C(C)(C)O)CC[C@@H]12`, the Potency entry in [1], in assay [4], in assay [5], in assay [6] and in assay [7] was “inactive” throughout. For the same compound, the Potency is 21.1 µM (active) in [2] and 11.9 µM (active) in assay [9].
As for `C[C@]12CCC(=O)C=C1CC[C@@H]1[C@@H]2[C@@H](O)C[C@@]2(C)[C@H]1CC[C@]2(O)C(=O)COP(=O)(O)O`, the Potency entry in assay [1], in [2], in assay [3], in assay [4], in [5] and in assay [6] was “inactive” in each case. For the same compound, the Potency result in [7] was “inactive”.
Regarding `CCN(CC)CCOCCOC(=O)C(CC)(CC)c1ccccc1`, the Potency entry in assay [1], in assay [2], in assay [3], in assay [4], in assay [5] and in assay [6] was “inactive” throughout. In [7], the Potency result was “inactive”.
For `Clc1cc(Cl)c(OCC#CI)cc1Cl`, the Potency result in assay [1], in assay [8], in assay [5], in [6] and in assay [7] was “inactive” in each case. The Potency is 26.6 µM (active) in assay [2], 9.44 µM (active) in [4] and 4.73 µM (active) in assay [9].
